Measurements reported in article PMC13494018.

B1: design_604_3e0b3014-b333-46f1-8adc-d7f0bf8048fa_2086_dldesign_0_cycle1_af2pred (protein)
chain: SAAAEKNVALASGTFKRLLEFPEEEQVATIADSIRANPAAADYFAAAAKADKENGPKLKKVLDIAAAKVAAA
B2: design_605_6ebdab39-eaab-4492-afcb-164e20c3b25e_390_dldesign_0_cycle1_af2pred (protein)
chain: KEEKVEEVKKKMEESSLAEAVFIGIEAVMEFTKDAPEYMRKIVKAGRKGGEEGDEEKAKKEMAEIVKKAAE
B3: design_604_3e0b3014-b333-46f1-8adc-d7f0bf8048fa_2309_dldesign_0_cycle1_af2pred (protein)
chain: SHELLQQAIEELTAAEAEARRAAKIAEKKDKELAKKAKELAKKARELRKELIEKAKAGEATDEYIEEVLKKAKELEKEAKKILKEL
B4: design_604_3e0b3014-b333-46f1-8adc-d7f0bf8048fa_2312_dldesign_0_cycle1_af2pred (protein)
chain: MEEVEKLKKEAEKAAKEAEKAVERIKDPKTAKEALKEASKELAKLYELAAELEHLPEGKEAGKEVREKAKKLREEAKKAWAAQLAA
B5: design_605_6ebdab39-eaab-4492-afcb-164e20c3b25e_258_dldesign_0_cycle1_af2pred (protein)
chain: KAKELSKIVHEGFQAAKELELLAKKDPRMKPAAEEAEKLRKKAVEAAKAGDYEKAAEYAKKLKELAEKALKEYE
B6: design_604_3e0b3014-b333-46f1-8adc-d7f0bf8048fa_1973_dldesign_0_cycle1_af2pred (protein)
chain: MAEKEAKAKKLMAEGYSKVYEAAALARVDPEEGKKEWEEVVEKYTKELEKLDPEKGKELKEKAEKLLEKAL
B7: design_605_6ebdab39-eaab-4492-afcb-164e20c3b25e_593_dldesign_0_cycle1_af2pred (protein)
chain: EVEAKASEVAARARQVIAEAEYLERRAKKEGDKEKEKKAKEAKELAEKALELIKKGGLEGVEKAEKLVEEAEKLLEE
B8: design_605_6ebdab39-eaab-4492-afcb-164e20c3b25e_501_dldesign_0_cycle1_af2pred (protein)
chain: AAAEEAAKKALKELKEEAKKLVEEAKKSNAEEAKKKRKEVVELGKEYAEKAAASPEVQKEIAKVVHEAQEELAEAAFEHSRKEKE
B9: design_605_6ebdab39-eaab-4492-afcb-164e20c3b25e_661_dldesign_0_cycle1_af2pred (protein)
chain: MEEFEKLVKEAEKLIKKALESKDKEERKKLVEEAKEVLKKAQKLGKELAAKSTPEEAKEIVEKMHELHEKLAEAKQKAS
B10: design_605_6ebdab39-eaab-4492-afcb-164e20c3b25e_729_dldesign_0_cycle1_af2pred (protein)
chain: SSSKETSEFNRELQKRARAAGEELEKKSKNPEAGKEAKKLLSNGLMESFDKSSKEEAKAALDKAIAEAKKHVEEAS
B11: design_604_3e0b3014-b333-46f1-8adc-d7f0bf8048fa_2008_dldesign_0_cycle1_af2pred (protein)
chain: SSLEEAKKAKELAEELKKKVKELAKEAKADPSKAAEAAKVAKAIGEEAKELGKKYPEAAKYADAVAEYALHAAEQLEKLA
B12: design_605_6ebdab39-eaab-4492-afcb-164e20c3b25e_648_dldesign_0_cycle1_af2pred (protein)
chain: AEAEELKKKASQYLMEAFDTGSEEELKKAIEYAEKAAEAASEEEGKKILEEKEKMKKGFERFLKAYKEAQKKAEE
B13: design_604_3e0b3014-b333-46f1-8adc-d7f0bf8048fa_2182_dldesign_0_cycle1_af2pred (protein)
chain: EEEEKKQKAVEKAKEAAKRLKEVYEKAPEELKPIVKDALDKVEAYAELAELNDAEIAEKAAKRAEKIAEEAIKKVE
B14: design_604_3e0b3014-b333-46f1-8adc-d7f0bf8048fa_2376_dldesign_0_cycle1_af2pred (protein)
chain: EEFEKAKKELKEAAEEAKKIDPEVGKEAKKIAEKATKVADSIIEKVGERAKPIATDILKNAKEKIKKLTEKRKKEKEA
B15: design_605_6ebdab39-eaab-4492-afcb-164e20c3b25e_758_dldesign_0_cycle1_af2pred (protein)
chain: SEYFKEAVDVASKIVRAYHALAAVFPETAAQLEADGDAKVDKVMAAAELAEKDPEKGKAELEKQKAEAEKIKAEADKAAAAAR
B16: design_605_6ebdab39-eaab-4492-afcb-164e20c3b25e_565_dldesign_0_cycle1_af2pred (protein)
chain: AVEKTIAELLKAASAAIIELFDDPEKGRAKLAEVLAKAEAAAKAASPKDAAKIQAALDEMKKRGEAAIKRVEEDEKIAK
B17: design_605_6ebdab39-eaab-4492-afcb-164e20c3b25e_437_dldesign_0_cycle1_af2pred (protein)
chain: MKEEAEEAKKRAEAIKKAAKEDPDKAAALIAKGFASPLAAAVKAAPPETRAEAAAQAAKVATRILENEARSYERTAN
B18: design_605_6ebdab39-eaab-4492-afcb-164e20c3b25e_2_dldesign_0_cycle1_af2pred (protein)
chain: SAVKEEAKKIIDEALDAGFEDPEKGRALAEEAYKLLASVPELAALGEEALKKVNAIIDRFEEATKKAEESRK
B19: design_604_3e0b3014-b333-46f1-8adc-d7f0bf8048fa_2199_dldesign_0_cycle1_af2pred (protein)
chain: DAAVKAEASKVAAEAYEVIAEIEKLDPEKGKELRKKLKEARKKAKEDPKAGLAALKEVLEESKKELEKLKKEEKEKE
B20: design_605_6ebdab39-eaab-4492-afcb-164e20c3b25e_165_dldesign_0_cycle1_af2pred (protein)
chain: AAAAEAAAKEAAAKLAIAEARALIRAGRANPKFGVELALEGAKIAREAAKKNPAMKEELEKTAKEAEKEAKKLA
B21: design_605_6ebdab39-eaab-4492-afcb-164e20c3b25e_737_dldesign_0_cycle1_af2pred (protein)
chain: MEELKEQIKEIKEKAEEILKNKETASLGILAESNAEDAEKLLKAGEADPSTKEKNVAEAKKFLKAAKEYAEKGLELMKKLK
B22: design_605_6ebdab39-eaab-4492-afcb-164e20c3b25e_128_dldesign_0_cycle1_af2pred (protein)
chain: MEEKKAEEKKLKEKKEEAKEYLRRAKRAMGRAMVKGDEEAFELAEEAVYLAHLAIKDPKYIEEAKKKTEEAEKRVEA
B23: design_604_3e0b3014-b333-46f1-8adc-d7f0bf8048fa_2206_dldesign_0_cycle1_af2pred (protein)
chain: NELEKLKEEIKKEGEKKLKEVEEKYKEAKKLLKEDKEKGLKLLAETAGKAYEYAAEFEVLSKKVPEAAEYAKKLRAKAKEIRKLAEEA
B24: design_605_6ebdab39-eaab-4492-afcb-164e20c3b25e_178_dldesign_0_cycle1_af2pred (protein)
chain: MSEEIKKKAEEIVEEALKKAEAAPTVEEAQAILDEALDKAVSLGKTIEEKKYAADLVSKARKKLREVWKAR
B25: design_604_3e0b3014-b333-46f1-8adc-d7f0bf8048fa_2138_dldesign_0_cycle1_af2pred (protein)
chain: GEELIKRAEEVIERAEKVRKEDPSLAKEANEAISTAEQAKQAAENAVKAAADPEKAKEFKEAAEKYLEKAEKRVEELEKKVKE
B26: design_605_6ebdab39-eaab-4492-afcb-164e20c3b25e_494_dldesign_0_cycle1_af2pred (protein)
chain: AEALEKGKAASAALDANIATGFATAEKTGDKAAAGAAAVAATAEAGAAIGPEAAEKGRRVMTSIFDGYVKA
B27: design_605_6ebdab39-eaab-4492-afcb-164e20c3b25e_50_dldesign_0_cycle1_af2pred (protein)
chain: DEKIEELREAILESAKSGGETVEEVAKLAKELGLTSAEVMLAALEAAEELPEKRELAREIGRRIAAAVLA
B28: design_605_6ebdab39-eaab-4492-afcb-164e20c3b25e_707_dldesign_0_cycle1_af2pred (protein)
chain: MKKQAIELAEEAKELMEKEGATPEAVALASSALRTAGFPRELAEEVREAYKKDKEEGEKKLKEAVKLVLERAKKK
B29: design_605_6ebdab39-eaab-4492-afcb-164e20c3b25e_250_dldesign_0_cycle1_af2pred (protein)
chain: AAAAAAARLAAGLAAAAKFVEEATKKAREIAAKKTPEESAKAKAEVEEYEAMARDALAMGNAAGARSIARLALEKVS
B30: design_605_6ebdab39-eaab-4492-afcb-164e20c3b25e_16_dldesign_0_cycle1_af2pred (protein)
chain: AAAAHAKAVAEAKEEMKETIKEEAKKAKEKNEEAGKESLEFGKELLEFFEKSMEKVKDPKEAKKGGERGKKIIKKNAEAITKAIT
B31: design_604_3e0b3014-b333-46f1-8adc-d7f0bf8048fa_1927_dldesign_0_cycle1_af2pred (protein)
chain: LVEEAKKIAEEKAEEMKKAMEKAEKEGKEAMKKAKEKFKKLRAELKKLYEEYKKKDPEAAKKLAEGAHKMYEYMNEAEHKL
B32: design_605_6ebdab39-eaab-4492-afcb-164e20c3b25e_558_dldesign_0_cycle1_af2pred (protein)
chain: EEEKKLVELLHEAQELAAEAEFYSKKDKEKSKEYIEKATKKIEEAAKLAGFEPIKAKNVEDLKEVLKEAIKKASERIKERKA
B33: design_605_6ebdab39-eaab-4492-afcb-164e20c3b25e_689_dldesign_0_cycle1_af2pred (protein)
chain: GAAQEEADKALEKAGKILKEAEKLAKEAAKIGTEEEAKELEELIKKAKELLEKGKASTPEEKKKLAVEAAEYAHEARALAKHILASK
B34: design_604_3e0b3014-b333-46f1-8adc-d7f0bf8048fa_1994_dldesign_0_cycle1_af2pred (protein)
chain: DNKKTVEALSKVNRLGKEAGEAPKEETMKLVEEGVKYAKEEAKKLKDPDYKKYLIDRGKELEENAKKYLA
B35: design_604_3e0b3014-b333-46f1-8adc-d7f0bf8048fa_2314_dldesign_0_cycle1_af2pred (protein)
chain: EKEKRKEAIEKAEKVSTRIAKDIDTPEAKKIEELTKEAAEKALENVDNPEEVVKIMKEAAEEAAKDPEMEAVALVWKNAADFIK
B36: design_605_6ebdab39-eaab-4492-afcb-164e20c3b25e_445_dldesign_0_cycle1_af2pred (protein)
chain: AKEKALIDLQIAEQMAEAAKEGYAGTAAAKRAAKAAKRAIKLDPSLAEEAVKIMKELAKAAAKQDPEAGKVAAKELKEVEKEAKKVKE
B37: design_604_3e0b3014-b333-46f1-8adc-d7f0bf8048fa_2472_dldesign_0_cycle1_af2pred (protein)
chain: EEEKKLTDEAIKEAKKLFAKAGAEEDAKEVAEKARKEGVSAGLSKALSLAEYYKAEGNEKKAEAAEKAAEALADALIKIRKAKRE
B38: design_604_3e0b3014-b333-46f1-8adc-d7f0bf8048fa_1949_dldesign_0_cycle1_af2pred (protein)
chain: AEKYKKKMAEAAHLYADLAMEGKPEEGEKEADAIIEKALKEGKAAGDGEAAEAAAKEARATMEYLKKTMEEADKRNK

target: VTCN1, Q7Z7D3
Sequence (Q7Z7D3 whole entry): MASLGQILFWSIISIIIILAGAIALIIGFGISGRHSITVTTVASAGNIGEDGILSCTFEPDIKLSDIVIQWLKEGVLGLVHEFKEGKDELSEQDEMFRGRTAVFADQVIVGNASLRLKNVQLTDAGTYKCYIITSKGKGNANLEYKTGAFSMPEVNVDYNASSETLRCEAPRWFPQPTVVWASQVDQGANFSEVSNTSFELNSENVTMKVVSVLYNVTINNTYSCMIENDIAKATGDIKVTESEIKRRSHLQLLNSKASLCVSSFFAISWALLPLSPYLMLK

Binding in a display sort, inactive:
B1 not found
B2 not found
B3 not found
B4 not found
B5 not found
B6 not found
B7 not found
B8 not found
B9 not found
B10 not found
B11 not found
B12 not found
B13 not found
B14 not found
B15 not found
B16 not found
B17 not found
B18 not found
B19 not found
B20 not found
B21 not found
B22 not found
B23 not found
B24 not found
B25 not found
B26 not found
B27 not found
B28 not found
B29 not found
B30 not found
B31 not found
B32 not found
B33 not found
B34 not found
B35 not found
B36 not found
B37 not found
B38 not found
